High-throughput results deposited in PubChem BioAssay by several laboratories.
In the library only some 2.3% were active in any assay of this set; here they are far more common.
GLD-1 RNA inh: GLD-1-TGE RNA interaction inhibition (C. elegans). Q17339. purified GLD-1 + fluorescein TGE RNA, fluorescence polarization. inhibition, % at 5.96 µM. 0.44% of 320,000 active;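 active means percent inhibition above a per-plate cutoff, the plate mean of test compounds plus 3 SD, cut at about 30% in these data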
Target sequence (Q17339 whole entry, looked up): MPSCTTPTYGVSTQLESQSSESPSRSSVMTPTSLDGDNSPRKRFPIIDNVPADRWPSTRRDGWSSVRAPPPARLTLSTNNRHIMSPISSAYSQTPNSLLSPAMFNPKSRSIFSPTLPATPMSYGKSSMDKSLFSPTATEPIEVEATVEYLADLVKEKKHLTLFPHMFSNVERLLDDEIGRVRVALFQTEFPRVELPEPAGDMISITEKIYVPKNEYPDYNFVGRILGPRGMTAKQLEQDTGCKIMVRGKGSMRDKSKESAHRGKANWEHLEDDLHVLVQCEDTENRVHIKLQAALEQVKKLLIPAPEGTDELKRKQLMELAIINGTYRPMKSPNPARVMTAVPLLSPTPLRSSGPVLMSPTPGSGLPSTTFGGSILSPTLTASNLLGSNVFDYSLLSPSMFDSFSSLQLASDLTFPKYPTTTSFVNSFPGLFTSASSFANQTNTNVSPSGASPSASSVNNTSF
Bim-Mcl-1: disrupts Bim peptide binding to human Mcl-1; inhibition, % at 10 µM; Bead-based flow cytometry, Bim peptide-Mcl-1 binding; AID 1009; 0.1% of 190,000 active; Q07820; in the data active means inhibition above about 40%
Bcl-xL primary: Bcl-xL (human) inhibition; Q07817; GST-Bcl-xL / FITC-Bim BH3 peptide fluorescence polarization; inhibition, % at 10.9 µM; 0.7% of 320,000 active;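 active means inhibition above the mean of all tested compounds plus 3 SD, cutoff set per campaign, cut at about 30% in these data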;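 further: inhibitors lower millipolarization by displacing the labeled peptide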
MCL1 BIM primary: inhibitors of human MCL1 binding to BIM-BH3 peptide | Q07820 | GST-MCL1 / FITC-Bim-BH3 fluorescence polarization | inhibition, % at 10.9 µM | 0.68% of 320,000 active | AID 2057;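 active means inhibition above the mean inhibition of all tested compounds plus 3 SD, set per campaign, cut at about 40% in these data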;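 further: higher means more loss of mP so more displacement of Bim peptide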
Mcl1-Bid inh: disrupts binding of human Mcl-1 to Bid peptide; AID 1021; TR-FRET Mcl-1/Bid-Dy647 peptide binding, 1536-well; 0.97% of 220,000 active; inhibition, % at 21.7 µM;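 active means compounds that cut the binding signal by more than half at the single screening dose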;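 further: His-tagged Mcl-1 with europium anti-His antibody binding Bid BH3 peptide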
Mcl1 Noxa PPI: Mcl-1/Noxa interaction inhibition | 1.5% of 220,000 active | Q07820 | TR-FRET Mcl-1/Noxa peptide binding, 2 h | inhibition, % at 21.7 µM;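 active means compounds that cut the protein-peptide binding signal by more than 50% relative to plate controls in a single-dose test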;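 further: His-tagged Mcl-1 with rhodamine Noxa BH3 peptide and terbium anti-His antibody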
Numbers stand for hits; n = inactive; x = no result shown.

SMILES | GLD-1 RNA inh | Bim-Mcl-1 | Bcl-xL primary | MCL1 BIM primary | Mcl1-Bid inh | Mcl1 Noxa PPI
O=C1NN(c2cccc(Br)c2)C(=O)/C1=C/c1ccc(-c2cc([N+](=O)[O-])ccc2O)o1 | n | x | n | n | 98 | 101
CN(C)c1ccc(N=C/C=C2\N(C)c3ccccc3C2(C)C)cc1 | n | n | n | n | n | 71
Cc1ccc2c(c1)C1C=CCC1C(C(=O)O)N2 (stereo unspecified) | n | n | 62 | 108 | 89 | 107
CCc1nc(N2CCN(C(=O)c3ccco3)CC2)c(C#N)c2c1COC(C)(C)C2 | n | x | n | n | x | x
CN(C)S(=O)(=O)c1ccc(Cl)c(NC(=O)COC(=O)/C=C/c2ccco2)c1 | n | n | n | n | n | n
Nc1cc([N+](=O)[O-])ccc1Nc1ccc(O)cc1 | n | x | n | n | n | 71.9
Cc1ccccc1SCC(=O)OCC(=O)Nc1ccc(N(C)C)cc1 | n | n | n | n | n | 61
O=C(CN(C(=O)c1csnn1)c1cccc(F)c1)NCc1ccc2c(c1)OCO2 | n | x | n | n | x | x
NC(=O)c1c(NC(=O)C2c3ccccc3Oc3ccccc32)sc2c1CCCCC2 | n | n | n | n | n | 68.0
COc1ccccc1CNC(=O)COC(=O)c1nccnc1N | n | x | n | n | x | x
CC(C)CCN(C(=O)c1csnn1)C(C(=O)NC1CCCCC1)c1ccc(F)cc1 (stereo unspecified) | n | x | n | n | x | x
COc1ccc(N2CCN(C(=O)CSc3ccccc3)CC2)cc1 | n | n | n | n | n | n
O=C(Nc1ccc2[nH]c3c(c2c1)CCCC3)c1ccco1 | n | n | 51.7 | 39.9 | n | n
COC(=O)c1cc(OC)c(OC)cc1NC(=O)c1cc(C(C)(C)C)oc1C | n | x | n | n | n | n
COc1ccc(-n2c(SCC(=O)NCC3CCCO3)nc3c(c2=O)SC(C)C3)cc1 (stereo unspecified) | n | x | n | n | x | x
O=C(CCC(=O)c1ccc(Oc2ccccc2)cc1)Nc1cccc(Cl)c1 | n | n | n | n | 98 | n
CCOCc1cc(CN2CCCC(CNC(=O)c3ccco3)C2)ccc1OC (stereo unspecified) | n | x | n | n | x | x
COc1ccc(CCNC(=O)c2ccc(Cl)cc2Cl)cc1OC | n | n | n | n | 83 | n
CCOc1cc(Br)cc(/C=N/NC(=O)c2cccnc2)c1O | n | x | n | n | x | x
COc1ccc(C(C(=O)NC2CCCCC2)N(Cc2cccnc2)C(=O)c2snc(C(N)=O)c2N)cc1 (stereo unspecified) | n | x | n | n | x | x
COc1ccccc1CNC(=O)CC(NS(=O)(=O)c1ccc(C)cc1)c1ccco1 (stereo unspecified) | n | n | n | n | 92 | n
COc1ccc(CC(=O)Nc2ccc(F)c(F)c2F)cc1S(=O)(=O)N1CCOCC1 | n | x | n | n | x | x
Cc1ccc(O)c(N=CC2=C(O)c3ccccc3C2=O)c1 | n | n | 38.1 | 43.2 | n | 63.4
Cc1ccc(S(=O)(=O)c2nnn3c2nc(NC2CCN(Cc4ccccc4)CC2)c2ccccc23)cc1C | n | x | n | n | x | x
C=CCN1C(=O)/C(=C/c2ccc(O)cc2)S/C1=N/c1nccs1 | n | n | n | n | n | n
SMILES | GLD-1 RNA inh | Bim-Mcl-1 | Bcl-xL primary | MCL1 BIM primary | Mcl1-Bid inh | Mcl1 Noxa PPI
CCc1ccc(O)c(N=Cc2ccccc2O)c1 | n | n | n | n | n | n
CC(=O)c1ccc(NC(=O)CSc2ccsc2[N+](=O)[O-])cc1 | x | n | x | x | n | 87
COCCN(CCOC)S(=O)(=O)c1ccc(C(=O)Nc2c(C)n(C)n(-c3ccccc3)c2=O)cc1 | n | x | n | n | n | 102
O=[N+]([O-])c1cccc(N/N=C/c2cc([N+](=O)[O-])ccc2O)c1 | n | n | n | n | n | 99.7
COC(=O)c1cc(-c2ccc(C)o2)nc2ccccc12 | n | n | n | n | n | 77.9
CCn1nc(C(=O)Nc2ccc(S(=O)(=O)Nc3nccs3)cc2)c2ccccc2c1=O | n | n | n | n | n | 63.7
Cc1ccc(Nc2nnc(SC/C(O)=C(\C#N)c3nc4ccccc4[nH]3)s2)c(C)c1 | n | n | n | n | n | 69.5
COc1ccc(O)c(-c2cn[nH]c2-c2cccs2)c1 | n | n | n | n | n | 55
Cc1ccc(S(=O)(=O)C(C#N)c2nc3ccccc3nc2N2CCN(C)CC2)cc1 (stereo unspecified) | n | n | n | n | n | n
CCC(C)(C)n1nnnc1C(c1ccc(O)c(OC)c1)N1CCc2ccccc2C1 (stereo unspecified) | n | n | n | n | n | 82
O=C(CSc1ccsc1[N+](=O)[O-])Nc1cc(F)ccc1F | x | n | x | x | n | 104
Cc1nc(COC(=O)c2ccc(CO)cc2)cs1 | n | n | n | n | n | n
Cc1cc(Cl)ccc1-n1c(-c2cccnc2)n[nH]c1=S | n | x | n | n | n | 59.3
Cc1ccn2c(Nc3ccc4c(c3)OCO4)c(-c3ccc(O)cc3)nc2c1 | n | x | n | n | n | 51.2
COC(=O)Nc1ccc(NC(C)=O)cc1 | n | n | n | n | n | n
CC(C)OCCCNC(=O)C(=O)NCCCOC(C)C | n | n | 40 | n | n | n
C=CCn1c(SCC(=O)NCC2CCCO2)nc2sc(CC)cc2c1=O (stereo unspecified) | n | x | x | x | x | x
CN(c1ccccc1)S(=O)(=O)c1nnc(NC(=O)C2CCCCC2)s1 | n | x | n | n | x | x
COc1ccc2ccccc2c1C1CC(=O)N2CN(Cc3ccco3)CSC2=C1C#N (stereo unspecified) | n | n | n | n | n | n
Cc1ccc(Nc2nc(-c3ccc(O)c(O)c3)cs2)nc1 | x | n | x | x | n | 54.2
O=C(O)c1nn(CCOc2c(Cl)cccc2Cl)c(=O)c2ccccc12 | n | x | n | n | x | x
Nc1c(C(=O)NCC2CCCO2)sc2nc3c(c(-c4ccco4)c12)CC/C3=C\c1ccco1 (stereo unspecified) | x | 44.0 | x | x | 79.8 | 98.2
COc1ccc(S(=O)(=O)n2nc(-c3ccc(Cl)cc3)cc2N)cc1 | n | x | n | n | n | n
CCN=c1scc(C)n1/N=C/c1cc(Br)c(O)c(Br)c1 | n | n | n | n | n | 72.7
Cc1c([N+](=O)[O-])c(C(=O)Nc2ccc3c(c2)OCCO3)nn1C | n | n | n | n | 73 | n
O=C(CN1C(=O)COc2ccccc21)N1CCN(C2CCCCC2)CC1 | n | x | n | n | x | x
Cc1cc(C(=O)OCC(=O)NC2CCCCC2C)c2ccccc2n1 (stereo unspecified) | n | x | x | x | x | x
CCOc1ccc(NC(=O)N(CCN2CCOCC2)Cc2ccc3c(c2)CCCN3CC)cc1 | n | n | n | n | n | 78.4
CC(=O)NC1C(=O)N=C(SCc2ccccc2)NC1=O (stereo unspecified) | n | n | n | n | n | n
Oc1ccccc1CN1CCCC(N2CCN(c3cccc(C(F)(F)F)c3)CC2)C1 (stereo unspecified) | n | x | n | n | x | x
